Laboratory results reported in the supplement of paper PMC6555819.

What was measured:
Assay in all cases: PBM binding z-score (relative to random genomic background probes); higher = stronger binding; sequences stand for … in GC…GCGATTGACAGCGTAGAATGAAGG
[1] = system: RARb homodimer (NR concentration 270 nM)
Outline: (§1)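 Antibodies against each partner of ligand-free nuclear receptor dimers (one per run) detected binding on custom Agilent 4×180K protein-binding microarrays after 1 h incubation. The double-stranded probes had 34-nt variable regions carrying direct-repeat seeds, single-nucleotide variants, half-site ablations and random human genomic background sequences. Binding z-scores, from regression-normalized fluorescence, use the random background probes as reference.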

[2] = system: RARg:RXRa (NR concentration 270 nM, RXRa partner concentration 90 nM)
Outline: as §1

[3] = system: RARg homodimer (NR concentration 270 nM)
Outline: as §1

[4] = system: RXRa DBDmut IVT, anti-RXR (DBD mutation: RXRa K156A/R161A, NR concentration 90 nM)
Outline: as §1

[5] = system: RXRa homodimer (NR concentration 180 nM)
Outline: as §1

[6] = system: THRa:RXRa (NR concentration 90 nM, RXRa partner concentration 90 nM)
Outline: as §1

[7] = system: THRa homodimer (NR concentration 90 nM)
Outline: as §1

[8] = system: VDR homodimer (NR concentration 270 nM)
Outline: as §1

Row | Sequence | PBM binding z-score [1] | PBM binding z-score [2] | PBM binding z-score [3] | PBM binding z-score [4] | PBM binding z-score [5] | PBM binding z-score [6] | PBM binding z-score [7] | PBM binding z-score [8]
1 | CGTCCAAGGTCAAGGTCAGTGGAAGAGACTCGAA | 5.13 | 6.64 | 7.58 | 3.79 | 6.05 | 4.21 | 3.67 | 3.15
2 | AGTGAAAGTTCACTAGGTAACGTAAGATTCAGCT | 3.4 | 4.46 | 5.32 | 3.84 | 3.77 | 1.96 | -0.00547 | 3.15
3 | CAAACTATGTCAAGGTCAAAGTCGGTTTGTGCCA | 4.39 | 4.59 | 4.75 | 2.54 | 4.98 | 4.03 | 3.78 | 4.25
4 | CAAACTAGGTCAAGACGTCAAAGTCCGCTTCCCG | 3.2 | 4.09 | 4.74 | 1.65 | 3 | 2.68 | 0.895 | 0.581
5 | GCGACTGGGGCAAAGCAGGTTTCCATAAGGTTGG | -0.0206 | -0.174 | -0.133 | 0.157 | -0.342 | 1.21 | -0.028 | -0.34
6 | CCGACTGGGGCATAAGGTGACCATAAGCCAGCCC | 1.26 | 0.678 | 0.621 | -1.25 | 0.516 | 1.7 | 0.792 | -0.621
7 | CCTAGCTGGTCAGGAGGTCACACACCGGATATGA | 4.31 | 5.14 | 4.44 | 0.548 | 4.69 | 3.36 | 2.01 | 2.14
8 | TAGCCTAGGACATTCAGGGGCCAGTATAGAAAGC | 0.77 | 0.352 | 0.546 | -0.698 | -0.1 | 0.588 | -0.132 | -0.236
9 | TCTAGCAGGCCAGAGGGTCACTTAAGAGGTACGG | 2.71 | 2.39 | 2.2 | 0.154 | 2.36 | 1.53 | -0.266 | 0.361
10 | AATACAGGATCATCGTAGGCCAGAGTACGCACAG | 0.484 | 0.381 | 0.569 | 0.155 | 0.54 | 1.59 | -0.259 | 0.692
11 | ACTAGTTGGCCAGCTGAGGTCACACACAATTCGG | 3.96 | 3.64 | 3.6 | 0.874 | 4.1 | 4.47 | 5.09 | 2.74
12 | TAGCCTAGGTCATGGGTCAGTATACCACGCGAAC | 3.88 | 5.09 | 5.02 | 0.71 | 4.72 | 3.51 | 1.65 | 1.29
13 | CCGACTGGGGCAGAGGTTACCATACTCAGTACGA | 1.64 | 1.81 | 1.16 | 0.0849 | 2.24 | 1.14 | 0.0259 | 0.131
14 | GGAACGAGGGCATGTTGATAGCAGAGTTTGATGG | 1.11 | 0.813 | 1.38 | 2.25 | 0.438 | 1.1 | 0.428 | 1.6
15 | CCGACTGGGGCGAGGTTACCATAACGCACAGCCA | 0.887 | 0.854 | 0.545 | -0.326 | 1.39 | 1.55 | 0.408 | 0.294
16 | TCTATTGGTTGAAGGGCAACCGACGAGTCCGTTT | 1.17 | 0.455 | 0.586 | 1.37 | 0.744 | 0.279 | 0.101 | 1.24
17 | ACTAGCAGGCCAAGGGTCACTCACGATTAGTCCG | 3.79 | 3.91 | 2.97 | 0.459 | 3.93 | 2.56 | 0.409 | 1.07

Row | Sequence | PBM binding z-score [1] | PBM binding z-score [2] | PBM binding z-score [3] | PBM binding z-score [4] | PBM binding z-score [5] | PBM binding z-score [6] | PBM binding z-score [7] | PBM binding z-score [8]
18 | CGTCCAAGGTCAAAGAGGTCAGTGAATGCCGAGT | 5.66 | 7.1 | 7.62 | 4.35 | 7.47 | 4.48 | 3.36 | 6.32
19 | ATGTGTAGGTTATCGGGTCATTCAGTTTGCGCAT | 3.35 | 3.59 | 2.67 | 1.75 | 3.57 | 3.57 | 3.71 | 3.91
20 | TCTAGTTGGTCACGTAGGTCACACACGACGGGTA | 3.66 | 3.36 | 3.67 | 1.06 | 2.91 | 2.39 | 1.04 | 1.22
21 | GCTTGTAGATCAAGGTTATGAAAGACTAAGCTAA | 0.411 | 0.306 | 0.25 | -0.2 | 0.623 | 1.36 | -0.196 | -0.036
22 | CCTCGGAGGACCGAAGGTCAGAGCTGTCCGCTTT | 2.65 | 2.03 | 2.2 | -0.585 | 1.54 | 1.62 | -0.389 | 0.161
23 | ACTAGCAGGCTAAGGGTCACTCAAGATTAGTCCG | 3.89 | 3.88 | 3.65 | 0.904 | 4.18 | 2.6 | -0.003 | 1.01
24 | GTACCAAGGTGAAAAGGTCGTTGATGAGTAGGCG | 3.49 | 4.66 | 2.59 | 0.369 | 3.57 | 2.58 | 0.7 | 1.7
25 | CGAACTAGGTCATCCTGGACAGTGAATACATTGA | 2.86 | 3.82 | 4.56 | 2.37 | 2.67 | 2.89 | 1.35 | 1.5
26 | TCTAGTTGGTCAAGGGTCACACACTCGAAATGCG | 4.19 | 5.29 | 4.87 | 1.59 | 6.31 | 3.13 | 1.47 | 2.76
27 | TCGAGTAGGTAAGGGGCATTCAGAATGGCGTCGA | 0.551 | -0.117 | -0.0823 | -0.0222 | 0.0821 | -0.336 | -0.325 | 0.178
28 | CGTCCAAGGTCAGCAGGTCAGTAAAAGCGACGTG | 4.97 | 6.32 | 6.68 | 2.49 | 5.07 | 3.97 | 2.48 | 1.81
29 | CCTTACGGGTCACGAGGTTAAAGCACGACGAGCG | 3.99 | 6.28 | 5.56 | 2.06 | 6.97 | 3.82 | 0.843 | 2.06
30 | ACTAGTTGGTCGGCTGAGGTCACACACAATTCGG | 4.05 | 3.76 | 3.25 | 1.12 | 4.19 | 4.77 | 5.24 | 3.84
31 | ACTCTGAGGACAAAGGTCAGAGCTACGCCAGTGA | 4.42 | 6.21 | 5.31 | 2.07 | 5.18 | 4.44 | 2.66 | 1.19
32 | AGTCACAGTTCAGGACGAGGTAACGTAAAGCACG | 1.66 | 2.48 | 1.95 | 1.31 | 1.28 | 3.34 | 1.84 | 0.905
33 | AGTCAAAGTTCAGGACGAGGTAAGGTAAAGCACG | 3.46 | 4.56 | 4.61 | 3.11 | 3.09 | 3.72 | 2.26 | 2.09
34 | CAAATTAGGTCAAAGGTCAAAGTCGAGCCAACCA | 5.41 | 9.09 | 7.57 | 3.17 | 10.4 | 4.76 | 2.4 | 3.43
